# PubChem BioAssay AID1565 (Sanford-Burnham Center for Chemical Genomics, 2009)
# Screen size: about 290,000 compounds; about 3,200 (1.1%) were called active. The sample holds actives, similar compounds and a random draw of the others, so the mix is not that of the screen. No stated cut-off is given here; in the data, active means inhibition above about 60%; inactive means the rest.
# Target: Phosphoethanolamine/phosphocholine phosphatase (Homo sapiens) (UniProt Q8TCT1)
# Assay: PubChem AID 1565
# Conditions: recombinant PHOSPHO1, absorbance phosphatase assay; at 13.3 µM; active compounds read high
# Chain of Phosphoethanolamine/phosphocholine phosphatase (Homo sapiens) (Q8TCT1 whole entry, looked up): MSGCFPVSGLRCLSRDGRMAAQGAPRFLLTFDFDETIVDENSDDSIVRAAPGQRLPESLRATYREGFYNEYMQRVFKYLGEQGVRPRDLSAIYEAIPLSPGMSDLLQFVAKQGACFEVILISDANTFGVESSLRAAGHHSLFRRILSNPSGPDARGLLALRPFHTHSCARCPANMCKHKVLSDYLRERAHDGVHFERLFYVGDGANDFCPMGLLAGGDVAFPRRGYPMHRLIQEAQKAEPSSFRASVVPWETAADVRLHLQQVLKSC
row,Structure (SMILES),inhibition
1,O=C(CSc1nnc(-c2c[nH]c3ccccc23)n1-c1ccc(F)cc1)NCc1ccco1,9.8% (inactive)
2,C/C(=N\N(C)C)c1ccc(OCCOc2ccc([N+](=O)[O-])cc2)cc1,23.7% (inactive)
3,COc1ccccc1CCCNC(=O)C1CCC(=O)N(CCN2CCOCC2)C1 (stereo not given),4.2% (inactive)
4,c1nnc2c3c4c(sc3ncn12)CCC4,0.9% (inactive)
5,Cc1n[nH]c(=S)n1/N=C/c1ccc(Br)o1,99.1% (active)
6,CCCn1c(=O)c(C(=O)Nc2cc(C)ccn2)c(O)c2ccccc21,-7.8% (inactive)
7,O=C(NC1CCCC1)C(=O)c1c[nH]c2ccccc12,62.6% (active)
8,C=CCn1c(-c2ccc3[nH]c(C)c(C)c3c2)n[nH]c1=S,98.8% (active)
9,CC(C)(C)c1ccc(/C=C/C(=O)NCCCn2ccnc2)cc1,33.7% (inactive)
10,CCOC(=O)c1ccc(NC(=O)CSc2nnc(COc3ccccc3OC)n2C)cc1,6.3% (inactive)
11,Cc1ccccc1-c1n[nH]c(=S)n1C,-137% (inactive)
12,COc1ccc(CN(C)C(=O)c2cc(-c3ccc(C)cc3C)nc3ccccc23)c(OC)c1OC,31.9% (inactive)
13,Cc1ccc(C)c(NC(=O)c2cc(-c3cc(C)cc(C)c3O)n[nH]2)c1,41.9% (inactive)
14,Cc1ccc(OCCCC(=O)NC(C)c2ccccc2)c(C)c1 (stereo not given),48.4% (inactive)
15,Cn1c(CNC(=O)c2ccccc2F)nnc1SCc1ccc(F)cc1,15.9% (inactive)
16,Cc1cc(C)n2nc(SCC(N)=O)nc2n1,35.9% (inactive)
17,COc1ccc(N(C)C(=O)C2CCN(S(=O)(=O)c3cccc4nsnc34)CC2)cc1,6.8% (inactive)
18,C/C(=N\Nc1nc(Nc2ccccc2)nc(N2CCOCC2)n1)c1cccs1,24.8% (inactive)
19,CCCn1c(SCC(=O)N2CCc3ccccc32)nnc1-c1ccncc1,1.6% (inactive)
20,Cc1occc1C(=O)N/N=C/c1ccc(-c2cccc([N+](=O)[O-])c2)o1,40.3% (inactive)
21,CCCC(=O)N1CCN(c2nnc(-c3ccc(C)cc3)c3ccccc23)CC1,30.8% (inactive)
22,Cc1ccc(N(C(=O)c2snc(C(N)=O)c2N)C(C(=O)NCC2CCCO2)c2c[nH]c3ccccc23)cc1 (stereo not given),35.7% (inactive)
23,Cc1cc(C)n2nc(CNS(=O)(=O)c3c(F)c(F)c(F)c(F)c3F)nc2n1,64.9% (active)
24,CN(C(=O)c1cccc([N+](=O)[O-])c1)c1ccccc1C(=O)NCc1ccccc1,61% (active)
25,OC(COc1ccc2ccccc2c1)CN1CCOCC1 (stereo not given),8% (inactive)
